Results from PubChem BioAssay AID2314 (National Center for Advancing Translational Sciences (NCATS), 2010).
In all, about 300,000 compounds went through this assay and about 37,000 (12%) were called active. The full list was thinned out, with actives kept by preference. Unmarked numbers belong to inactive results. Cut-off read from the data, not from the text of the source: active = max response mostly above about 13% (no sharp cut-off); inactive = mostly below about 14%.

Assay: Cycloheximide Counterscreen for Small Molecule Inhibitors of Shiga Toxin; note: read at 38.3 µM for the half of the compounds with a filed dose; 0% is about no effect
Settings: cell reporter, cycloheximide protein synthesis inhibition counterscreen; active compounds read high
For `O=C(Nc1nc2cc3c(cc2s1)OCCO3)c1cccc(S(=O)(=O)N2CCOCC2)c1`, the max response was -5.43%. In the case of `COc1ccc(NC(=O)ON=C2c3ccccc3-c3ccccc32)cc1`, the max response is reported as 36.1% (active). `COc1ccccc1CCNS(=O)(=O)c1cn(C)nc1C` showed a max response of 1.23%. With `O=C(CCC(=O)OCc1ccc(Cl)cc1)Nc1ccccc1` the max response was -2.49%. With `Clc1cccc(-c2nc3nc4ccccc4nc3n2Cc2ccco2)c1` the max response was 31.5% (active). In the case of `O=C(CN1CCN(c2ccc(F)cc2)CC1)Nc1ccccc1`, the max response is reported as -1.97%. With `Cc1nc2ccc(S(=O)(=O)N(C)CC(=O)NC(C)c3ccccc3)cc2s1` (configuration not stated) the max response was -0.483%. With `O=C(Nc1ccccc1)OCc1cn(-c2ccc(Cl)cc2)nn1` the max response was -3.74%. In the case of `O=C(Nc1ccccc1C(=O)N1CCOCC1)c1ccc(CSc2ccccc2)cc1`, the max response is reported as -0.894%. Compound `O=C1N=C(N2CCOCC2)CS1` has a max response of 11.5%. For `Cc1n[nH]c(=O)n1-c1ccc(C(C)C)cc1`, the max response was 4.16%. In the case of `Cc1ccc2c(CC(=O)NCc3cccs3)coc2c1`, the max response is reported as 29.3% (active). For `O=C(NCc1ccncc1)C1CCCN(S(=O)(=O)c2ccc(Br)cc2)C1` (configuration not stated), the max response was 1.08%. In the case of `Cc1nc2sc(C(=O)c3ccccc3)c(N)c2c2c1CCCC2`, the max response is reported as 20.5% (active). In the case of `C[C@@H]1C[C@@H]2O[C@H]2/C=C\C=C\C(=O)Cc2c(Cl)c(O)cc(O)c2C(=O)O1`, the max response is reported as 8.16% (active). `CCOc1ccc2[nH]c3nc(SCC(=O)NC4CCCC4)nnc3c2c1` showed a max response of -2.15%. `c1ccc(-c2cc(-c3nnc4sc(-c5ccccn5)nn34)[nH]n2)cc1` showed a max response of 5.86%. `CC1(C)Oc2ccc3ccc(=O)oc3c2/C(=N/O)C1=O` gave a max response of 7.27%. In the case of `COC(=O)CN1C(=S)N(c2ccccc2)C(=O)C1CC(=O)Nc1ccc(Cl)cc1` (configuration not stated), the max response is reported as -2.88%. In the case of `Cc1ccc(NC(=O)CN2CCc3ccccc3C2)cc1`, the max response is reported as 16.3% (active). For `COc1cccc(C(=O)Nc2ccc(NC(=O)c3ccco3)cn2)c1`, the max response was 55.5% (active). For `NS(=O)(=O)c1ccc2nc(NC(=O)CS(=O)(=O)c3ccc(F)cc3)sc2c1`, the max response was 1.51%. For `COC(=O)C(C)Oc1ccc2c(c1)O/C(=C\c1cccc(Br)c1)C2=O` (configuration not stated), the max response was 1.99%. With `COc1ccc(Br)cc1C(=O)NC(=S)Nc1cc(-c2nc3ccccc3[nH]2)ccc1C` the max response was 24.4%. Work on `C=CCn1c(-c2sc(-c3ccccc3)nc2C)n[nH]c1=S` yielded a max response of 1.59%. `COC(=O)c1ccc(/C=N\n2c(C)nnc2C)cc1` gave a max response of -2.39%. `CC(=O)c1c(C)[nH]c(C(=O)NCc2ccc(C)cc2)c1C` showed a max response of 15.3%. `COc1ccc(-n2nnc3c(=O)n(CC(=O)OCc4ccccc4)cnc32)cc1` gave a max response of 0.544%. Compound `Cc1ccc(S(=O)(=O)N2CC(C)N(S(C)(=O)=O)C2)cc1` (configuration not stated) has a max response of -4.88%. For `C=CCN1C(=O)NC(=O)/C(=C/c2ccc(OCC(=O)Nc3ccc(C)cc3)cc2)C1=O`, the max response was 14.5% (active). For `Cc1nc(C)c(-c2csc(NCCc3ccccc3)n2)s1`, the max response was 13.4% (active). In the case of `Cc1ccc(Nc2ccccc2N)cc1`, the max response is reported as 33.2% (active). With `COc1cc(/C=C(\C#N)c2nc3ccccc3[nH]2)ccc1O` the max response was 43.6% (active). In the case of `O=c1c2ccccc2c(-c2ccc(Br)cc2)nn1Cc1ccccc1`, the max response is reported as -1.69%. For `CCc1cc2cc(OC)ccc2nc1SCC(=O)Nc1cc(OC)c(OC)cc1C(=O)O`, the max response was -1.72%. In the case of `Cc1cc(C)n(-c2ccc(NC(=O)C3CCCCN3C(=O)c3cccs3)cc2)n1` (configuration not stated), the max response is reported as 7.2%. With `Cc1cc(C)c2oc(C(=O)Nc3ccc(S(=O)(=O)Nc4nccc(C)n4)cc3)cc(=O)c2c1` the max response was 5.57%. `COc1ccc2c(c1)CCC/C2=N\OC(=O)c1ccccc1F` gave a max response of 33%. With `Cc1ccc(O)c(CNc2nc3ccccc3[nH]2)c1` the max response was 19.7% (active). `Oc1ccccc1N1CCN(c2ncnc3sc(-c4ccccc4)cc23)CC1` showed a max response of 9.53%. In the case of `COc1ccc(C(=O)NCc2cn3ccccc3n2)cc1`, the max response is reported as -1.44%. In the case of `CCOC(=O)Nc1ccc(NC(=O)OCC)cc1`, the max response is reported as 38.2% (active). For `COc1ccc(C(=O)CC(=O)C(=O)Nc2cc([N+](=O)[O-])ccc2OC)cc1`, the max response was -2.37%. For `C=CCN1C(=O)C(O)(CC(=O)c2ccc(Cl)cc2)c2ccccc21` (configuration not stated), the max response was -1.68%. `CC(=O)Oc1ccccc1C1=NN(C(C)=O)C(c2ccccc2)C1` (configuration not stated) gave a max response of 9.57%. For `O=C(CN1CCN(S(=O)(=O)c2cc(Cl)ccc2Cl)CC1)c1ccc(O)c(O)c1`, the max response was 6.66%. `CCN(CC)CCNCC(=O)Nc1ccc(Oc2ccccc2)cc1` showed a max response of -2.52%. For `Cc1cccn2c(=O)c3cc(C(=O)NCC4CCCO4)c(=N)n(Cc4ccc(F)cc4)c3nc12` (configuration not stated), the max response was -1.9%. In the case of `O=C(CSc1nc2ccccc2[nH]1)N/N=C/C=C\c1ccccc1[N+](=O)[O-]`, the max response is reported as 13.8% (active). `O=C(N/N=C/c1ccco1)c1ccc(C(=O)N/N=C/c2ccco2)o1` gave a max response of 11.6%. For `CC(C)CNC(=S)NC(=O)c1ccc(Cl)cc1`, the max response was 34.2% (active). For `Cc1ccc2c(c1)N(C(=O)CCC(=O)NCc1cccnc1)CCO2`, the max response was -2.33%. With `Cc1ccccc1CSCC(=O)NC(=O)NC(C)(C)C` the max response was 9.92%. With `CCN(CC)S(=O)(=O)c1ccc(N2CCOCC2)c(NC(=O)C2COc3ccccc3O2)c1` (configuration not stated) the max response was 4.39%. Work on `CCOCc1nnc(NC(=O)CCC2CCCCC2)s1` yielded a max response of 9.52%. `COc1ccccc1-n1c(SCC(=O)Nc2cccc(C(=O)O)c2)nnc1-c1ccccc1O` showed a max response of 0.473%. Work on `Cc1coc2c1c(C)cc1oc(=O)c(CC(=O)NCC(=O)N[C@H](C(=O)O)C(C)C)c(C)c12` yielded a max response of -5.82%. `Cc1noc(C)c1C(=O)Nc1ccccn1` gave a max response of 7.73%. With `Cc1cc(C(=O)CSc2nc(N)cc(=O)[nH]2)c(C)n1-c1cccc(F)c1` the max response was 7.82%. Work on `CN1CCN(c2ccc(S(=O)(=O)N3CCCCC3)cc2NC(=O)Cc2ccccc2F)CC1` yielded a max response of 0.822%. For `CCOC(=O)N1CCN(C(=O)CSc2ccc(Cl)cc2)CC1`, the max response was 20.3% (active). `Nc1nonc1-n1nnc(C(=O)N/N=C/c2c[nH]c3ccccc23)c1-c1ccccc1` gave a max response of 6.03%. For `CCn1c(/C=N/NC(=O)c2ccc(OC)cc2)nc2ccccc21`, the max response was -2.39%. `CC(=O)Nc1ccccc1C(=O)C(=O)Nc1ccc(F)cc1` gave a max response of 11.7%. With `Cc1cc(NS(=O)(=O)c2ccc(NC(=O)C(C)Oc3cccc(C)c3C)cc2)nc(C)n1` (configuration not stated) the max response was -0.471%. Compound `CN1CCN(S(=O)(=O)c2ccc(NC(=S)NC(=O)C3CC3)cc2)CC1` has a max response of 1.23%. `Cc1cc(C)nc(NS(=O)(=O)c2ccc(N3C(=O)C4CCCCC4C3=O)cc2)n1` (configuration not stated) showed a max response of 1.2%. `O=C(CCc1nnc(CCCCc2ccccc2)o1)NC(c1cccnc1)C(F)(F)F` (configuration not stated) gave a max response of -3.39%. `O=C(Nc1ccc(F)cc1F)N1CCCN(CCOc2ccccc2)CC1` showed a max response of -1.88%. With `COc1ccc(/C(N)=N/OC(=O)CCCc2ccccc2)cc1` the max response was 44.3% (active). Compound `[O-][N+]12CCCCC1CCCC2CO` (configuration not stated) has a max response of -2.81%. For `O=C(c1cc(-c2ccc(O)cc2)on1)N1CCOCC1`, the max response was 27.7% (active).
